Data as given in PubChem BioAssay (NCI).
About 79,000 compounds went through this panel and 15% of them were active in at least one assay; those are over-represented in the sample as a whole. Rule as the data show it: active = growth inhibition above about 70%; inactive = the rest.

Assays:
[1] = NCI Yeast Anticancer Drug Screen. Data for the wt1 strain (AID 149);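 also: 0% = growth of vehicle-treated wt1 cultures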; settings: S. cerevisiae wt1 strain (SPY 50644) growth inhibition, active compounds read high
Method in brief: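 Readout: yeast growth inhibition, normalised to vehicle controls, in the wt1 strain exposed to test compounds.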

[2] = NCI Yeast Anticancer Drug Screen. Data for the rad50EPP+ strain (AID 151);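 also: 0% = growth of vehicle-treated control cultures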; settings: S. cerevisiae rad50 mutant strain, active compounds read high
Method in brief: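 Growth inhibition read against vehicle controls in rad50EPP+ yeast, a strain altered in DNA damage repair, after compound exposure.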

[3] = NCI Yeast Anticancer Drug Screen. Data for the mgt1 strain (AID 153); settings: S. cerevisiae mgt1 mutant growth inhibition, active compounds read high
Method in brief: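 mgt1 yeast grown with test compound; read-out is growth inhibition versus vehicle-treated cultures.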

[4] = NCI Yeast Anticancer Drug Screen. Data for the rad50 strain (AID 155);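 also: 0% = growth of vehicle-only cultures of the same strain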; settings: S. cerevisiae rad50 strain growth inhibition, active compounds read high
Method in brief: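 Compounds were tested on a yeast strain with an engineered DNA damage repair alteration; the reported value is growth inhibition normalised to vehicle treatment.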

[5] = NCI Yeast Anticancer Drug Screen. Data for the mec2-1 strain (AID 157); settings: S. cerevisiae mec2-1 strain, active compounds read high
Method in brief: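 Yeast mec2-1 mutant treated with compound. Readout: growth inhibition vs vehicle controls.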

[6] = NCI Yeast Anticancer Drug Screen. Data for the sgs1 mgt1 strain (AID 161);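 also: 0% = growth of cultures given vehicle only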; settings: S. cerevisiae sgs1 mgt1 strain, active compounds read high
Method in brief: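 Genetically altered yeast, compound exposure, growth inhibition relative to vehicle.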

[7] = NCI Yeast Anticancer Drug Screen. Data for the CLN2oe strain (AID 163);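 also: 0% = growth of vehicle-only control cultures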; settings: S. cerevisiae CLN2oe strain, active compounds read high
Method in brief: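 Read-out: yeast growth inhibition, expressed relative to vehicle-only controls. The strain bears an engineered cell-cycle alteration.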

[8] = NCI Yeast Anticancer Drug Screen. Data for the cln2 rad14 strain (AID 165);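 also: 0% = growth equal to vehicle treated cultures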; settings: S. cerevisiae cln2 rad14 strain, active compounds read high
Method in brief: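 cln2 rad14 yeast strain; compound exposure; growth inhibition read vs vehicle controls.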

[9] = NCI Yeast Anticancer Drug Screen. Data for the bub3 strain (AID 167); settings: S. cerevisiae bub3 mutant strain, active compounds read high
Method in brief: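 Growth of a checkpoint-deficient yeast mutant is measured after compound exposure. Values represent inhibition relative to vehicle.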

[10] = NCI Yeast Anticancer Drug Screen. Data for the wt2 strain (AID 169);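 also: 0% = growth of vehicle-treated yeast cultures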; settings: S. cerevisiae wt2 strain growth inhibition, active compounds read high
Method in brief: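 Read-out: growth inhibition versus vehicle-treated control cultures after compound exposure of the yeast strain.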

[11] = NCI Yeast Anticancer Drug Screen. Data for the mlh1 strain (AID 171);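 also: 0% = growth of vehicle-treated control cultures of the same strain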; settings: S. cerevisiae mlh1 strain growth inhibition, active compounds read high
Method in brief: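 Read-out: growth inhibition versus vehicle controls. Strain: engineered yeast with a defined DNA repair or cell cycle defect, compound-treated.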

[12] = NCI Yeast Anticancer Drug Screen. Data for the sgs1 strain (AID 173);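 also: 0% = growth of vehicle-only control cultures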; settings: S. cerevisiae sgs1 mutant, active compounds read high
Method in brief: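 Read-out: yeast growth inhibition relative to vehicle controls, following compound exposure of a strain with a defined DNA repair/cell cycle alteration.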

[13] = NCI Yeast Anticancer Drug Screen. Data for the mlh1 rad18 strain (AID 175); settings: S. cerevisiae mlh1 rad18 strain growth inhibition, active compounds read high
Method in brief: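 Yeast w/ defined DNA-repair lesions; compound exposure; growth vs vehicle controls → % inhibition.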

[14] = NCI Yeast Anticancer Drug Screen. Data for the rad18 strain (AID 177); settings: S. cerevisiae rad18 mutant growth inhibition, active compounds read high
Method in brief: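 Readout: growth inhibition vs vehicle controls. Cells: genetically altered yeast strain, DNA repair defect.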

[15] = at 5.0 µM (retest, dose inferred, filed as 0.5)
[16] = at 50.0 µM (retest, dose inferred, filed as 5.0)

Measured: growth inhibition

COc1cc(NCCCCCNC(C)C)c2ncccc2c1Cl
inactive: [1]; at 1.2 µM -2% | [1]; at 3.7 µM 3% | [1]; at 11.0 µM 1% | [1]; at 33.0 µM 2% | [1]; at 100.0 µM -8% | [2]; at 1.2 µM 1% | [2]; at 3.7 µM -1% | [2]; at 11.0 µM 1% | [2]; at 33.0 µM 9% | [2]; at 100.0 µM 13% | [3]; at 1.2 µM -5% | [3]; at 3.7 µM -3% | [3]; at 11.0 µM 1% | [3]; at 33.0 µM 3% | [3]; at 100.0 µM 33% | [4]; at 1.2 µM -1% | [4]; at 3.7 µM 2% | [4]; [15] 8% | [4]; at 11.0 µM 4% | [4]; at 33.0 µM 7% | [4]; [16] 12% | [4]; at 50.0 µM 49.7% | [4]; at 100.0 µM 24% | [5]; at 1.2 µM -1% | [5]; at 3.7 µM 2% | [5]; [15] -3% | [5]; at 11.0 µM 3% | [5]; at 33.0 µM 4% | [5]; [16] 13% | [5]; at 50.0 µM 6.65% | [5]; at 100.0 µM 10% | [6]; [15] 5% | [6]; [16] 28% | [6]; at 50.0 µM 52.5% | [7]; at 1.2 µM 0% | [7]; at 3.7 µM -6% | [7]; at 11.0 µM 6% | [7]; at 33.0 µM 14% | [7]; at 100.0 µM 36% | [8]; [15] 8% | [8]; [16] 41% | [8]; at 50.0 µM 26.8% | [9]; at 1.2 µM -2% | [9]; at 3.7 µM -1% | [9]; [15] 6% | [9]; at 11.0 µM 3% | [9]; at 33.0 µM 11% | [9]; [16] 38% | [9]; at 50.0 µM 36.5% | [9]; at 100.0 µM 25% | [10]; at 1.2 µM -2% | [10]; at 3.7 µM -1% | [10]; at 11.0 µM 0% | [10]; at 33.0 µM 7% | [10]; at 100.0 µM 6% | [11]; at 1.2 µM -1% | [11]; at 3.7 µM -1% | [11]; at 11.0 µM 1% | [11]; at 33.0 µM 7% | [11]; at 100.0 µM 15% | [12]; at 1.2 µM -1% | [12]; at 3.7 µM -2% | [12]; at 11.0 µM 3% | [12]; at 33.0 µM 13% | [12]; at 100.0 µM 23% | [13]; [15] 5% | [13]; [16] 38% | [13]; at 50.0 µM 56.8% | [14]; at 1.2 µM -1% | [14]; at 3.7 µM -4% | [14]; at 11.0 µM -1% | [14]; at 33.0 µM 5% | [14]; at 100.0 µM 13%
